This note sets out measurements from PubChem BioAssay (Tox21).

Active and inactive are the calls of the source. Calls follow the shape of the dose curve; as a rule, active = well fitted activation curve with a large enough effect in the repeat runs; inconclusive = weak or mixed curves; inactive = flat fitted curve, though single readings scatter.
% is scaled to controls: 0 for no effect and ±100 for the full control effect.

The assay in a line: Caspase-3/7 induction in CHO-K1 cells by small molecules, qHTS assay (AID 1346980). Also: nearly all actives have a fitted effect of over 15% in size. Particulars: CHO-K1 caspase-3/7 induction, Caspase-Glo luminescence, 17 h; series mostly up to 92.4 µM; caspase-3/7 activation: at the top concentration. From the text:
National Center for Advancing Translational Sciences [NCATS]
NIH Chemical Genomics Center [NCGC]
U.S. Environmental Protection Agency [EPA]
National Institutes of Environmental Health Sciences [NIEHS]
National Toxicology Program [NTP]
Apoptosis is a process of programmed cell death and plays a central role in the development of multicellular organisms. It is a highly regulated process and induces cell death by activating caspases, which are the members of cysteine aspartic acid-specific protease (caspase) family. Caspases involved in apoptosis are classified by their mechanism of action as initiator caspases (caspase-2, -8, -9 and -10) and executioner caspases (caspase-3, -6, and -7). Inhibition of apoptosis results in number of cancers, autoimmune diseases, inflammatory diseases and viral infection. To identify small molecule compounds that induce apoptosis, a homogeneous, luminescent Caspase-Glo 3/7 assay was used. Wild type CHO-K1 cells were used to screen Tox21 libraries for identifying caspase-3/7 activity inducers.
CHO-K1 cells were dispensed at 1,500 per well in 5uL of culture medium into white solid bottom 1536-well plates (Corning Life Sciences, Corning, NY) using a Multidrop Combi (Thermo Scientific, Waltham, MA) dispenser. The assay plates were incubated at 37 C and 5% CO2 for 5hr, and then 23nL of compounds dissolved in DMSO and positive control were transferred using a Pintool station (Wako, San Diego, CA). The assay plates were incubated at 37C and 5% CO2 for 17hr. For caspase-3/7 activity read, 4uL of Caspase-Glo 3/7 reagent (Promega Corporation, Madison, WI) was added to each well of the assay plates using Flying Reagent Dispenser (FRD, Aurora Discovery, San Diego, CA) and incubated the assay plates at room temperature for 30min. The luminescence signal was quantified using a ViewLux plate reader (Perkin Elmer, Shelton, CT).
On to `O=C(C(=O)c1ccccc1)c1ccccc1`, for which the “caspase-3/7 activation” value was -0.267% (inactive).
Consider `NC(=O)Nc1ccc(Cl)cc1`, for which the “caspase-3/7 activation” value is -0.21% (inactive).
The same measure, in the same setting: then `Nc1ccc(S(=O)(=O)O)cc1`, with -1.11% (inactive); and `CC(C)(C)C(=O)O`, with 1.1% (inactive); and `O=C(O)c1ccc(CO)o1`, with -0.182% (inactive).
With `Cn1c(=O)c2c(ncn2CC(=O)O)n(C)c1=O`, the “caspase-3/7 activation” value is -0.507% [at 42.5 µM] (inactive).
Consider `CN1CCN(CCCN2c3ccccc3Sc3ccc(S(=O)(=O)N(C)C)cc32)CC1`, for which the “caspase-3/7 activation” value was 7.32% [at 42.5 µM] (inactive).
On the same count and under the same terms, with `CCC1(C)CC(=O)NC1=O` (stereo not given) the figure was -0.587% [at 42.5 µM] (inactive).
Take `CNC(=S)NC`: the “caspase-3/7 activation” value was -0.233% (inactive).
As for `O=C(/C=C/c1ccccc1)OCCCc1ccccc1`, the “caspase-3/7 activation” value is -0.495% (inactive).
As for `COCc1c(C(C)C)nc(C(C)C)c(/C=C/[C@@H](O)C[C@@H](O)CC(=O)O)c1-c1ccc(F)cc1`, the “caspase-3/7 activation” value is 4.41% [at 42.5 µM] (inactive).
In the case of `CCOC(=O)c1ccccc1C`, the “caspase-3/7 activation” value was 0.0643% (inactive).
Regarding `CCCCOC(=O)CCS`, the “caspase-3/7 activation” value was 0.868% (inactive).
Take `CCCOC(=O)c1ccc(C(=O)OCCC)nc1`: the “caspase-3/7 activation” value was -0.532% (inactive).
In the case of `CC(=O)OCC(=O)[C@@]12OC(C)(C)O[C@@H]1C[C@H]1[C@@H]3C[C@H](F)C4=CC(=O)C=C[C@]4(C)[C@@]3(F)[C@@H](O)C[C@@]12C`, the “caspase-3/7 activation” value is 0.192% [at 42.5 µM] (inactive).
As for `CCC(C(=O)OCCN(CC)CC)c1ccccc1` (stereo not given), the “caspase-3/7 activation” value is -0.0233% [at 42.5 µM] (inactive).
Still for that read-out and setting: then `C/C=C(\C)C(=O)OCCC(C)CCC=C(C)C` (stereo not given), with -2.19% (inactive).
`CC(C)(C)C(=O)C(Oc1ccc(Cl)cc1)n1ccnc1` (stereo not given): the “caspase-3/7 activation” value was 0.635% [at 42.5 µM] (inactive).
In the case of `CCCCCCCC/C=C\CCCCCCCC(=O)OC`, the “caspase-3/7 activation” value is -1.18% (inactive).
`CCOC(=O)CC(=O)C(=O)OCC`: the “caspase-3/7 activation” value is -0.13% (inactive).
In the case of `CCCCCCCCCCCCCCCCBr`, the caspase-3/7 activation is -0.176% [at 19 µM] (inactive).
On to `CCCCCC=CCC=CCCCCCCCC(=O)OCC`, for which the “caspase-3/7 activation” value was 12.7% [at 42.5 µM] (inactive).
As to `C=CCOC(=O)/C=C\C(=O)OCC=C`, the “caspase-3/7 activation” value is -2.03% (inactive).
In the case of `COC(=O)CC(=O)C(C)(C)C`, the “caspase-3/7 activation” value was 0.0147% (inactive).
`O=C(Nc1ccc([N+](=O)[O-])cc1)Nc1ccc([N+](=O)[O-])cc1`: the “caspase-3/7 activation” value was 0.0479% [at 42.5 µM] (inactive).
For `CC(C)CCCCCCOC(=O)CCCCC(=O)OCCCCCCC(C)C`, the “caspase-3/7 activation” value was 0.144% (inactive).
For the compound `CC(CCO)CCc1ccccc1` (stereo not given), the “caspase-3/7 activation” value was -0.922% (inactive).
As for `CCCCC(=O)O[C@]1(C(=O)CO)[C@@H](C)C[C@H]2[C@@H]3CCC4=CC(=O)C=C[C@]4(C)[C@@]3(F)[C@@H](O)C[C@@]21C`, the “caspase-3/7 activation” value is 3.68% (inactive).
As to `Cc1oncc1C(=O)Nc1ccc(C(F)(F)F)cc1`, the compound was called inactive.
Turning to `CC(=O)CC(c1ccc([N+](=O)[O-])cc1)c1c(O)c2ccccc2oc1=O` (stereo not given), the “caspase-3/7 activation” value is -1.55% [at 42.5 µM] (inactive).
`CO[C@H]1C=CO[C@@]2(C)Oc3c(C)c(O)c4c(O)c(c5c(c4c3C2=O)=NC2(CCN(CC(C)C)CC2)N=5)NC(=O)/C(C)=C\C=C/[C@H](C)[C@H](O)[C@@H](C)[C@@H](O)[C@@H](C)[C@H](OC(C)=O)[C@@H]1C`: the “caspase-3/7 activation” value was -2.09% (inactive).
Regarding `O=C(OCCOCCO)c1ccccc1Nc1cccc(C(F)(F)F)c1`, the “caspase-3/7 activation” value was 0.137% [at 42.5 µM] (inactive).
For the compound `Cc1ccc(S)cc1`, the “caspase-3/7 activation” value is 1.4% (inactive).
`CC1=NN(c2ccc(C(=O)O)cc2)C(=O)C1`: the “caspase-3/7 activation” value was -0.766% (inactive).
Turning to `CC1C2CC(CC2C2CCCC(O)C2)C1(C)C` (stereo not given), the “caspase-3/7 activation” value is 11.7% (inactive).
Turning to `O=C(CCC1CCN(Cc2ccccc2)CC1)c1ccc2c(c1)NCCCC2`, the “caspase-3/7 activation” value is -0.722% [at 42.5 µM] (inactive).
Consider `CCCCC(CC)COC(=O)COc1ccc(Cl)cc1C` (stereo not given), for which the “caspase-3/7 activation” value is 0.252% (inactive).
`C[N+]1(C)CCC(=C(c2ccccc2)c2ccccc2)CC1`: the “caspase-3/7 activation” value is 0.0767% [at 42.5 µM] (inactive).
In the case of `CCCCC/C(=C\c1ccccc1)CO`, the “caspase-3/7 activation” value was 2.04% (inactive).
Still for that read-out and setting: with `C=CCCCCCCCCCCCCCCCC` the figure was 0.114% [at 8.39 µM] (inactive).
